From PubChem BioAssay (NCI)
The panel holds about 83,000 compounds, 20% with a hit somewhere; the sample as a whole holds those more often.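 Cell lines were cultured in 96-well plates, exposed to a single compound concentration, and assessed for percent growth 48 hours later.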 Active and inactive are the calls of the source. Rule for the calls: active = growth percent below 10; inactive = the rest.

Assays:
Assay in all cases: NCI-60 one-dose screen, 48 h (100 = growth as untreated, 0 = no growth, -100 = all killed)
Conditions in all cases: 10 µM unless noted
DU-145 prostate = system: DU-145 prostate
K-562 leukemia = system: K-562 leukemia
MALME-3M melanoma = system: MALME-3M melanoma
MDA-MB-231 breast = system: MDA-MB-231 breast
RXF 393 renal = system: RXF 393 renal
SF-268 CNS = system: SF-268 CNS
SF-539 CNS = system: SF-539 CNS
UACC-257 melanoma = system: UACC-257 melanoma
M14 melanoma = system: M14 melanoma
HCT-15 colon = system: HCT-15 colon
HT29 colon = system: HT29 colon
SNB-75 CNS = system: SNB-75 CNS
SNB-19 CNS = system: SNB-19 CNS
U251 CNS = system: U251 CNS
PC-3 prostate = system: PC-3 prostate
SK-MEL-5 melanoma = system: SK-MEL-5 melanoma
UACC-62 melanoma = system: UACC-62 melanoma
LOX IMVI melanoma = system: LOX IMVI melanoma
SK-MEL-28 melanoma = system: SK-MEL-28 melanoma

Measured: growth

COc1ccc2nc(C)cc(Nc3ccccc3O)c2c1
inactive: DU-145 prostate 63.9% | SF-268 CNS 64.8% | UACC-257 melanoma 75.1% | M14 melanoma 81.8% | HCT-15 colon 32.8% | HT29 colon 18.9% | SNB-19 CNS 26% | PC-3 prostate 47.1% | SK-MEL-5 melanoma 72.9% | UACC-62 melanoma 56.5% | SK-MEL-28 melanoma 33.4%
active: K-562 leukemia 6.3% | MALME-3M melanoma -12.4% | MDA-MB-231 breast 9.5% | RXF 393 renal -41.7% | SF-539 CNS -72.7% | SNB-75 CNS -93.2% | U251 CNS -27.5% | LOX IMVI melanoma 2.48%

Cc1c(C)c(C)c([N+](=O)[O-])c([N+](=O)[O-])c1C
inactive: DU-145 prostate 92.2% | K-562 leukemia 119% | MALME-3M melanoma 90.1% | MDA-MB-231 breast 79.3% | RXF 393 renal 107% | SF-268 CNS 93% | SF-539 CNS 92% | UACC-257 melanoma 103% | M14 melanoma 104% | HCT-15 colon 94% | HT29 colon 102% | SNB-75 CNS 111% | SNB-19 CNS 95.4% | U251 CNS 101% | PC-3 prostate 84% | SK-MEL-5 melanoma 99.3% | UACC-62 melanoma 83.6% | LOX IMVI melanoma 95.9% | SK-MEL-28 melanoma 104%

O=C(CN1CCN(c2ccccc2)CC1)N1CCN(c2nnc(-c3ccc(Cl)cc3)c(-c3ccc(Cl)cc3)n2)CC1
inactive: DU-145 prostate 76% | K-562 leukemia 22.4% | MALME-3M melanoma 126% | MDA-MB-231 breast 76.4% | RXF 393 renal 49.9% | SF-268 CNS 65.2% | SF-539 CNS 60.2% | UACC-257 melanoma 61.6% | M14 melanoma 69.5% | HCT-15 colon 45.4% | HT29 colon 32.3% | SNB-75 CNS 66.8% | SNB-19 CNS 82.1% | U251 CNS 60.4% | PC-3 prostate 26.6% | SK-MEL-5 melanoma 44.2% | UACC-62 melanoma 63.1% | LOX IMVI melanoma 64.6% | SK-MEL-28 melanoma 81.9%

CC1=C(C(=O)Nc2ccc(F)cc2)C(c2ccccc2)C2=C(CC(C)(C)CC2=O)N1 (stereo unspecified)
inactive: DU-145 prostate 95.2% | K-562 leukemia 56% | MALME-3M melanoma 89.8% | MDA-MB-231 breast 70% | RXF 393 renal 96.4% | SF-268 CNS 82.6% | SF-539 CNS 79.5% | UACC-257 melanoma 83.6% | M14 melanoma 82.6% | HCT-15 colon 77.8% | HT29 colon 96.3% | SNB-75 CNS 65.8% | SNB-19 CNS 87.4% | U251 CNS 69.8% | PC-3 prostate 54.6% | SK-MEL-5 melanoma 38.2% | UACC-62 melanoma 55.6% | LOX IMVI melanoma 79% | SK-MEL-28 melanoma 68%

OC(c1cc(-c2ccc(C(F)(F)F)cc2)nc(-c2ccc(C(F)(F)F)cc2)c1)C1CCCCN1 (stereo unspecified)
active: DU-145 prostate -94.9% | K-562 leukemia -73.6% | MALME-3M melanoma -64.7% | MDA-MB-231 breast -71% | RXF 393 renal -86% | SF-268 CNS -83.9% | SF-539 CNS -77.3% | UACC-257 melanoma -76% | M14 melanoma -80.1% | HCT-15 colon -71% | HT29 colon -81.7% | SNB-75 CNS -82.9% | SNB-19 CNS -66.2% | U251 CNS -85% | PC-3 prostate -86.1% | SK-MEL-5 melanoma -78.2% | UACC-62 melanoma -84.3% | LOX IMVI melanoma -65.8% | SK-MEL-28 melanoma -88.5%

Cn1nc(C(F)(F)F)cc1-c1c[nH]c(OCc2ccc(Cl)cc2)c(-c2ccc(Cl)c(C(F)(F)F)c2)c1=O
inactive: DU-145 prostate 15.7% | SNB-19 CNS 21.1% | SK-MEL-28 melanoma 10.1%
active: K-562 leukemia 8.64% | MALME-3M melanoma -24.2% | MDA-MB-231 breast -29% | RXF 393 renal -21.9% | SF-268 CNS 8.48% | SF-539 CNS -11.4% | UACC-257 melanoma 4.21% | M14 melanoma 1.49% | HCT-15 colon 6.6% | HT29 colon 5.99% | SNB-75 CNS -6.2% | U251 CNS 8.33% | PC-3 prostate 5% | SK-MEL-5 melanoma -63.9% | UACC-62 melanoma -14.9% | LOX IMVI melanoma 7.07%

Clc1ncnc2scc(C3COc4ccccc4O3)c12 (stereo unspecified)
inactive: DU-145 prostate 76.8% | K-562 leukemia 69.8% | MALME-3M melanoma 58.7% | MDA-MB-231 breast 98.3% | RXF 393 renal 99.6% | SF-268 CNS 101% | SF-539 CNS 94.1% | UACC-257 melanoma 93.2% | M14 melanoma 88.4% | HCT-15 colon 79.8% | HT29 colon 103% | SNB-75 CNS 65.2% | SNB-19 CNS 100% | U251 CNS 90.4% | PC-3 prostate 98.8% | SK-MEL-5 melanoma 90.4% | UACC-62 melanoma 98.2% | LOX IMVI melanoma 41% | SK-MEL-28 melanoma 83.8%

CCOC(=O)c1ccc(NC(=O)NC2=NCCS2)cc1
active: DU-145 prostate 0.751% | MALME-3M melanoma 8.27% | RXF 393 renal -15.3% | SF-539 CNS 1.9%
inactive: K-562 leukemia 58.6% | MDA-MB-231 breast 51.8% | SF-268 CNS 40.4% | UACC-257 melanoma 80.5% | M14 melanoma 34.9% | HCT-15 colon 59.3% | HT29 colon 106% | SNB-75 CNS 21.5% | SNB-19 CNS 54.3% | U251 CNS 26.6% | PC-3 prostate 16% | SK-MEL-5 melanoma 75.9% | UACC-62 melanoma 78.9% | LOX IMVI melanoma 92.4% | SK-MEL-28 melanoma 87.3%

COC1CC(N)C2OC(c3ccccc3)OCC2O1 (stereo unspecified)
inactive: DU-145 prostate 115% | K-562 leukemia 93.9% | MALME-3M melanoma 106% | MDA-MB-231 breast 98.3% | RXF 393 renal 115% | SF-268 CNS 108% | SF-539 CNS 101% | UACC-257 melanoma 95.4% | M14 melanoma 107% | HCT-15 colon 97.1% | HT29 colon 103% | SNB-75 CNS 71.4% | SNB-19 CNS 103% | U251 CNS 99.8% | PC-3 prostate 105% | SK-MEL-5 melanoma 105% | UACC-62 melanoma 101% | LOX IMVI melanoma 98.8% | SK-MEL-28 melanoma 105%
